# According to PubChem BioAssay:
# “And” between values parts separate entries of the source, which are not always exact repeats. Identical values can stand only once. Results filed as inconclusive are left out. The source made the active and inactive calls. Unless noted, how the calls were made is not given here.
# Tests used:
# [1] = compounds altering circadian rhythm period length – cell-based, LOPAC library, luminescence reporter (AID 2774); settings: circadian reporter cells, at 7 µM, actives lie on both sides;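 further: values are relative to mean of DMSO wells on each plate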
# [2] = P. berghei load reduction in hepatocytes – cell-based, HepG2, luciferase luminescence, HepG2 viability, primary screen (AID 624349; in the data active means parasite load remaining mostly below about 12%, no sharp cut-off; inactive means mostly above about 10%;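 further: 100% = mean of DMSO negative control wells on the same plate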); settings: P. berghei liver stage in HepG2, luciferase luminescence, concentration not given here; parasite load remaining: stronger effect = lower value; viability: measured here: HepG2 viability without parasites
# [3] = tested on: Hepatitis C virus NS3 helicase; assay: blockers of NS3h binding to ssDNA – biochemical, fluorescence polarization, LOPAC1280 library, primary screen (AID 687035; in the data active means inhibition above about 37%); settings: Purified HCV NS3 helicase, Cy5-dT15 ssDNA binding fluorescence polarization; stronger effect = higher value; concentration not given here
# [4] = compounds altering Cy5-DNA-NS3h complex signal – biochemical, LOPAC1280, artefact control for HCV NS3 helicase inhibitor project (AID 687037); settings: Cy5-DNA-NS3h complex fluorescence interference counterscreen
# [5] = signal quenchers or enhancers, Cy5 substrate/SSB – biochemical, NIH Clinical Collection, E. coli SSB, artefact control for HCV NS3 helicase inhibitor project (AID 743268); settings: Cy5-oligo bound E. coli SSB, fluorescence interference
# [6] = tested on: Hepatitis C virus NS3 helicase; assay: blockers of NS3h binding to DNA – biochemical, fluorescence polarization, NIH Clinical Collection, primary screen (AID 743270); settings: NS3 helicase binding to Cy5-dT15 DNA, stronger effect = higher value, concentration not given here
# [7] = target: Single-stranded DNA-binding protein (Escherichia coli (strain K12)) (UniProt P0AGE0); assay: SSB-ssDNA binding inhibitors – biochemical, fluorescence polarization, NIH Clinical Collection, counter-screen for HCV NS3 helicase inhibitor project (AID 743271; in the data active means inhibition above about 28%); settings: E. coli SSB-DNA binding, stronger effect = higher value, concentration not given here
# [8] = compounds distorting NS3 helicase fluorescence signal – biochemical, NIH Clinical Collection, artefact control for HCV NS3 helicase inhibitor project (AID 743272); settings: fluorescence interference counterscreen, HCV NS3 helicase assay; stronger effect = lower value;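 further: HCV NS3 helicase with a Cy5 labelled single stranded DNA probe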
# [9] = tested on: Neuropilin-2 / VEGF-C interaction (human); assay: small molecules blocking Neuropilin-2/VEGF-C interaction – biochemical, microplate binding format, z-score (AID 743281); settings: microplate NRP2/VEGF-C binding assay; stronger effect = lower value
# [10] = modulation of C. elegans fzo-1 (AID 1259413);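 further: fzo-1 mutant C. elegans worms in liquid wells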; settings: C. elegans fzo-1 modulator screen, mean read-out; stronger effect = higher value
# [11] = tested on: Aerobactin synthetase IucA (Klebsiella pneumoniae, hypervirulent); assay: biochemical IucA inhibition screen of LOPAC library by absorbance (AID 1346212); settings: IucA enzyme assay, absorbance (OD) readout; stronger effect = lower value;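 tested at 8 µM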;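 further: 100% = no compound wells and 0% = no enzyme wells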
# [12] = viability loss with induced miR-34 in A549 – imaging, A549 dox-inducible miR-34, nuclei and caspase counts, primary screen (AID 1347080;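 active means compounds whose cell count with miR-34 switched on is under 0.7 times the count with it off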); settings: A549 miR-34 inducible, Hoechst nuclei count, 48 h
# [13] = blockers of cellular phospholipid synthesis – cell-based, LOPAC library, screen 4, primary screen (AID 1347384); settings: animal cells, phospholipid biosynthesis inhibition screen; at 10 µM
# [14] = galactose survival enhancers in mitochondrial complex I cybrids – cell-based, galactose medium, ATP luminescence, primary screen (AID 1645843;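 active means z-score of at least 1.8 in each of two replicates, scored against plate mean and spread of sample wells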;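 further: positive z means more ATP and so rescue of galactose-driven cybrid death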); settings: complex I mutant cybrid cells, 72 h, stronger effect = higher value
# F380Y = assay: BK channel mutant inhibitors and activators – cell-based, U2OS BacMam, thallium flux, beta subunits, selectivity assay, profiling panel (AID 1259406;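 active means thallium flux through the channel raised or lowered by more than 3 SD from vehicle-only wells, actives on both sides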;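 further: initial slope of Thallos dye fluorescence rise after thallium is added; log ratio against the mean of 0.3% DMSO vehicle wells on the same plate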); settings: U2OS BacMam BK variants, at 30 µM
# F380Y/beta1 = assay: as above; settings: U2OS BacMam BK variants, at 30 µM
# F380Y/beta2Delta = assay: as above; settings: U2OS BacMam BK variants, at 30 µM
# F380Y/beta4 = assay: as above; settings: U2OS BacMam BK variants, at 30 µM
# [15] = target: Calcium-activated potassium channel subunit alpha-1 (Homo sapiens) + Leucine-rich repeat-containing protein 26 (Homo sapiens) (UniProt Q12791+Q2I0M4); assay: as above; settings: U2OS BacMam BK variants, F380Y/Slo1WT/gamma1, at 30 µM
# Chain of Calcium-activated potassium channel subunit alpha-1 (Homo sapiens) + Leucine-rich repeat-containing protein 26 (Homo sapiens) (Q2I0M4 whole entry, looked up, one chain of several): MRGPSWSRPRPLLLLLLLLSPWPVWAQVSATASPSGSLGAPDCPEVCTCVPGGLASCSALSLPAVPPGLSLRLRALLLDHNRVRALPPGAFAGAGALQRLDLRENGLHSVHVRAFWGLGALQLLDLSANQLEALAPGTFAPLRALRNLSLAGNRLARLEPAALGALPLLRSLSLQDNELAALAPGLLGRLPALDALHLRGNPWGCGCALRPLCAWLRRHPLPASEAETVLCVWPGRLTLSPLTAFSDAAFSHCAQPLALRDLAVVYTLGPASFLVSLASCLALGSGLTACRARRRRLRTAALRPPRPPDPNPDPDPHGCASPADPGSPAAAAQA
# R275C = assay: as above; settings: U2OS BacMam BK variants, at 30 µM
# R275C/beta1 = assay: as above; settings: U2OS BacMam BK variants, at 30 µM
# R275C/beta2Delta = assay: as above; settings: U2OS BacMam BK variants, at 30 µM
# R275C/beta4 = assay: as above; settings: U2OS BacMam BK variants, at 30 µM
# R275C/Slo1WT/beta2 = assay: as above; settings: U2OS BacMam BK variants, at 30 µM
# [16] = target: ATP-dependent translocase ABCB1 (Homo sapiens) (UniProt P08183); assay: P-glycoprotein substrate transport blockade – cell-based (AID 377; in the data active means fluorescence slope change above about 50%); settings: MDR1-expressing cells, fluorescent substrate accumulation slope; stronger effect = higher value; concentration not given here
# Chain of ATP-dependent translocase ABCB1 (Homo sapiens) (P08183 whole entry, looked up): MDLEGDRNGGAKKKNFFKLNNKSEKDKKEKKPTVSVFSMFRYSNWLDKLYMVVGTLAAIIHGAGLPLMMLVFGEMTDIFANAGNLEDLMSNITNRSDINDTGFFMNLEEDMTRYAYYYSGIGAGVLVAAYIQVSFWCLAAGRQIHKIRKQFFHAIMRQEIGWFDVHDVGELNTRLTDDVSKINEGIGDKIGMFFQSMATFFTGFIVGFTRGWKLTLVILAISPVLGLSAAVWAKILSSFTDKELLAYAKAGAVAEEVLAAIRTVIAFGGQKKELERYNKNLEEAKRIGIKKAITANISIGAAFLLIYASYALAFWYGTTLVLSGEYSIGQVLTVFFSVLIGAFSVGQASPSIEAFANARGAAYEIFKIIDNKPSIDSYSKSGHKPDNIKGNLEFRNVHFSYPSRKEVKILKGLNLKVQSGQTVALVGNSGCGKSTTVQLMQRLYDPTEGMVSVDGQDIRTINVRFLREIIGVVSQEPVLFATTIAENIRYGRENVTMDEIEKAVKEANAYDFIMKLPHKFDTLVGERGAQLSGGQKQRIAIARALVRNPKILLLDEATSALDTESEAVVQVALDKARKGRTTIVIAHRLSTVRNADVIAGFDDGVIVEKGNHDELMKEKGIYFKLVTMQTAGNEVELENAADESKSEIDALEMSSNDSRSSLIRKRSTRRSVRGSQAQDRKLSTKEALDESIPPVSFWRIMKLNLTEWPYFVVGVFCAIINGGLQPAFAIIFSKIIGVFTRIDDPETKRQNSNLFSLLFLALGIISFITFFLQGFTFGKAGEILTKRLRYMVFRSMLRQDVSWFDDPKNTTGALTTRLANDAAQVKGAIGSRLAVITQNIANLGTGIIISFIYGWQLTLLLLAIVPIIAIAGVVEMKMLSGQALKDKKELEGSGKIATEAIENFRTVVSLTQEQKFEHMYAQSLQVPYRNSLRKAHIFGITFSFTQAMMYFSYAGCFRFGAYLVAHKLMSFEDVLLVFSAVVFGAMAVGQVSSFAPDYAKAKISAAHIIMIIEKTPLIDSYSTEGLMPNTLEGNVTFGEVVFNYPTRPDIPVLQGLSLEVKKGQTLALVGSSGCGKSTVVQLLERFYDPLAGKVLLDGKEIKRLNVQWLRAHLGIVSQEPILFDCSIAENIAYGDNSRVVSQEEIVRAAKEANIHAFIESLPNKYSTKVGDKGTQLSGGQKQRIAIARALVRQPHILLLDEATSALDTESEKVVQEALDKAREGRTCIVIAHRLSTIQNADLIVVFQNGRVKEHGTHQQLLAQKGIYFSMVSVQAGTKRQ
# [17] = compounds altering viability of human ES cells (AID 493140); settings: human embryonic stem cell survival screen; stronger effect = higher value;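 further: cells exposed to compounds for four days before counting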
# [18] = tested on: Aerobactin synthetase IucA (Klebsiella pneumoniae); assay: inhibition of K. pneumoniae IucA enzyme – biochemical, Tocris library, absorbance (AID 1345561); settings: purified IucA enzyme assay, absorbance (OD) read-out; stronger effect = lower value;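 tested at 8 µM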;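 further: 100% = enzyme without compound and 0% = no enzyme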
# [19] = MELAS cybrid and Rieske KO viability enhancers – cell-based, MELAS cybrids, Rieske KO mouse fibroblasts, CellTiter-Glo, primary screen (AID 1508586;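 active means mean z-score across replicates of 1.96 or higher in either the MELAS or the Rieske mutant cell line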;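 further: z relative to plate mean and SD of compound and empty wells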); settings: low glucose
# [20] = measured here: relative caspase fold change +Dox/-Dox
# [21] = measured here: total cells with miR-34 induction, stronger effect = lower value
# [22] = measured here: total cells without miR-34 induction
smiles,measurement,setting,value
COC(=O)N1CCN(C(=O)Cc2ccc(Cl)c(Cl)c2)C(CN2CCCC2)C1 (stereo not drawn),period change,[1],-0.045 h (inactive)
same,parasite load remaining,[2],76.7% (inactive)
same,viability,[2],75.4%
same,inhibition,[3],-4% (inactive)
same,fluorescence ratio (interference),[4],1 (inactive)
same,fluorescence ratio,[5],1.05 (inactive)
same,inhibition,[6],4.36% (inactive)
same,inhibition,[7],2.21% (inactive)
same,fluorescence ratio,[8],1.03 (inactive)
same,z-score,[9],1.19 (inactive)
same,mean signal,[10],274 (inactive)
same,remaining activity,[11],101% (inactive)
same,fold change,[12]; stronger effect = lower value,0.961 (inactive)
same,fold change,"[12]; stronger effect = lower value, cell number ratio, induced over uninduced",0.883 (inactive)
same,fold change,[12]; [20],1.01 and 1.9
same,cell count,[12]; [21],10100 and 8750
same,cell count,[12]; [22],10500 and 9910
same,outcome,[13],inactive
same,z-score,[14],-0.09 (inactive) and 0.285 (inactive)
same,log fold change Tl+ flux,F380Y,0.0797 (inactive)
same,log fold change Tl+ flux,F380Y/beta1,0.0396 (inactive)
same,log fold change Tl+ flux,F380Y/beta2Delta,0.0718 (inactive)
same,log fold change Tl+ flux,F380Y/beta4,0.0372 (inactive)
same,log fold change Tl+ flux,[15],-0.0265 (inactive)
same,log fold change Tl+ flux,R275C,-0.00833 (inactive)
same,log fold change Tl+ flux,R275C/beta1,0.0475 (inactive)
same,log fold change Tl+ flux,R275C/beta2Delta,0.0511 (inactive)
same,log fold change Tl+ flux,R275C/beta4,0.0175 (inactive)
same,log fold change Tl+ flux,R275C/Slo1WT/beta2,0.0529 (inactive)
COc1ccc2c(c1)C13CCCC[C@@H]1C(C2)N(C)CC3 (stereo partly drawn),fluorescence slope change,[16],14.1% (inactive)
same,survival,[17],5.75 (inactive)
same,parasite load remaining,[2],74.7% (inactive)
same,viability,[2],74%
same,fluorescence ratio,[5],0.98 (inactive)
same,inhibition,[6],0.4% (inactive)
same,inhibition,[7],2.21% (inactive)
same,fluorescence ratio,[8],0.92 (inactive)
same,z-score,[9],-0.757 (inactive)
same,mean signal,[10],229 (inactive)
same,remaining activity,[11],108% (inactive)
CCCCCCCCCOc1ccc2[nH]cc(CCN)c2c1,parasite load remaining,[2],0.13% (inactive)
same,viability,[2],3.42%
same,fluorescence ratio,[5],0.97 (inactive)
same,inhibition,[6],-8.08% (inactive)
same,inhibition,[7],67.3% (active)
same,fluorescence ratio,[8],0.61 (active)
same,z-score,[9],-2.82 (inactive)
same,mean signal,[10],264 (inactive)
same,fold change,[12]; stronger effect = lower value,0.664 (active)
same,fold change,[12]; [20],1.96
same,cell count,[12]; [21],4000
same,cell count,[12]; [22],6020
same,z-score,[14],-1.44 (inactive)
O[C@@H]1CCCC[C@H]1N1CCC(c2ccccc2)CC1,parasite load remaining,[2],78.7% (inactive) and 101% (inactive)
same,viability,[2],93.8% and 73%
same,fluorescence ratio,[5],0.98 (inactive)
same,inhibition,[6],1.19% (inactive)
same,inhibition,[7],0.67% (inactive)
same,fluorescence ratio,[8],0.91 (inactive)
same,z-score,[9],-0.802 (inactive)
same,mean signal,[10],231 (inactive)
same,remaining activity,[18],96.8% (inactive)
same,fold change,[12]; stronger effect = lower value,0.933 (inactive) and 0.866 (inactive)
same,fold change,[12]; [20],1.17 and 0.745
same,cell count,[12]; [21],8520 and 8230
same,cell count,[12]; [22],9130 and 9500
same,z-score,"[19]; MELAS cybrid survival, CellTiter-Glo 48 h, stronger effect = higher value",-0.566 (inactive)
same,z-score,"[19]; Rieske KO mouse fibroblast survival, CellTiter-Glo 72 h",-0.671
same,z-score,[14],-0.07 (inactive)
C[C@]12CC[C@H](O)CC1=CC[C@@H]1[C@@H]2CC[C@@]2(C)[C@H]1CC[C@]2(C)O,parasite load remaining,[2],67.4% (inactive)
same,viability,[2],70.8%
same,fluorescence ratio,[5],1.04 (inactive)
same,inhibition,[6],-1.19% (inactive)
same,inhibition,[7],-4.72% (inactive)
same,fluorescence ratio,[8],1.02 (inactive)
same,log fold change Tl+ flux,F380Y,0.0283 (inactive)
same,log fold change Tl+ flux,F380Y/beta1,0.0442 (inactive)
same,log fold change Tl+ flux,F380Y/beta2Delta,0.0164 (inactive)
same,log fold change Tl+ flux,F380Y/beta4,0.0285 (inactive)
same,log fold change Tl+ flux,[15],0.0157 (inactive)
same,log fold change Tl+ flux,R275C,0.0183 (inactive)
same,log fold change Tl+ flux,R275C/beta1,0.0261 (inactive)
same,log fold change Tl+ flux,R275C/beta2Delta,-0.00697 (inactive)
same,log fold change Tl+ flux,R275C/beta4,-0.00925 (inactive)
same,log fold change Tl+ flux,R275C/Slo1WT/beta2,0.057 (inactive)
CN1CC[C@]2(c3cccc(O)c3)Cc3nc4ccccc4cc3C[C@H]2C1,parasite load remaining,[2],54.3% (inactive)
same,viability,[2],65.5%
same,fluorescence ratio,[5],0.96 (inactive)
same,inhibition,[6],-8.08% (inactive)
same,inhibition,[7],-1.97% (inactive)
same,fluorescence ratio,[8],0.98 (inactive)
same,z-score,[9],-0.954 (inactive)
same,mean signal,[10],226 (inactive)
